# An excerpt weighted towards active compounds, which were near 1.6% of everything screened.
# KCNQ2 inh – rat KCNQ2 potassium channel inhibitors, primary screen, cell-based, CHO-K1, FluxOR thallium flux, B-score; Potassium voltage-gated channel subfamily KQT member 2 (Rattus norvegicus), O88943; 20 min; stronger effect = lower value; B-score at 10 µM; actives 1.1% (n = 310,000); AID 2156, 2009;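 active = fluorescence ratio B-score at most minus 3 library SDs, with starting brightness B-score within 2 library SDs, cut at about -5.5 in these data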
# KCNQ2 pot – potentiators of rat KCNQ2 potassium channel. B-score at 10 µM. actives 0.54% (n = 310,000). CHO-K1 KCNQ2, FluxOR thallium flux fluorescence; stronger effect = higher value;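 active = fluorescence ratio B-score at least 3 SD of library B-scores, with initial fluorescence B-score within 3 of them, cut at about 5.3 in these data; same plate scores as AID 2156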;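 also: B-score of peak minus minimum over baseline fluorescence ratio after K+ and Tl+ stimulus; positive B-score means potentiation of KCNQ2 with more thallium influx and brighter signal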
# Kir21 conf inh – mouse Kir2.1 channel blockers, retest, confirmation, cell-based, FluxOR thallium flux, duplicate. shares compounds with KCNQ2 pot. Kir2.1-expressing cells, FluxOR thallium flux fluorescence; stronger effect = lower value. Tl flux remaining, % of negative control (stronger effect = lower value), % at 10 µM. actives 41% (n = 2,300);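 active = Primary-screen hit whose thallium flux fell at least 3 control SD below untreated wells in both duplicates, with normal baseline fluorescence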
# HEK293 Tl flux – parental HEK293 activity in Kir2.1 inhibitor counter-screen; FluxOR signal as % of negative control (100 = no effect), % at 10 µM; AID 2105; shares compounds with KCNQ2 pot; parental HEK293 cells, FluxOR thallium flux fluorescence; 0% = unstimulated blank wells; actives 19% (n = 2,300);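 active = dye signal at least 3 control SD above or below untreated wells in both duplicates, raw fluorescence within 3, either direction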;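 also: percent is based on the flux ratio of peak minus minimum fluorescence over baseline F0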
# CHO-K1 ctr – nonspecific thallium flux increase in parental CHO-K1, confirmation, counter-screen for KCNQ2 potentiator project, cell-based, FluxOR thallium flux, duplicate. shares compounds with KCNQ2 pot. parental CHO-K1 cells, FluxOR thallium flux fluorescence; zero = vehicle mean+3SD, 100% = vehicle-minus-blank window. activity increase over 3SD of controls, % at 10 µM. actives 43% (n = 1,200). AID 2282, 2010;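 active = signal rise of at least 3 SD above the untreated control mean, in both duplicate wells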;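 also: counter screen of KCNQ2 potentiator hits so any rise reflects channel-independent effects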
# KCNQ1 sel pot – human KCNQ1 channel potentiation off-target, confirmation, selectivity assay for KCNQ2 potentiator project, cell-based, CHO, FluxOR thallium flux; shares compounds with KCNQ2 pot; CHO KCNQ1 stable, FluxOR thallium flux fluorescence; beyond 3SD, as % of vehicle-control signal; activation over 3SD threshold, % at 10 µM; actives 28% (n = 1,200);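 active = fluorescence ratio rise of at least 3 SD of vehicle wells above their mean, in both replicate wells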
# KCNQ2 pot conf – rat KCNQ2 channel potentiators, confirmation, cell-based, CHO, FluxOR thallium flux, duplicate. shares compounds with KCNQ2 pot. CHO-KCNQ2 cells, FluxOR thallium flux fluorescence. potentiation, less the hit threshold, % at 10 µM. actives 68% (n = 1,200). AID 2287, 2010;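 active = fluorescence ratio rising 3 SD or more over the vehicle control mean in both replicates, plus primary screen hit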;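 also: peak minus minimum thallium fluorescence divided by baseline after K/Tl stimulus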
# Kir2-1 sel – mouse Kir2.1 channel activation off-target, confirmation, selectivity assay for KCNQ2 potentiator project, cell-based, HEK293, FluxOR thallium flux. shares compounds with KCNQ2 pot. HEK293 Kir2.1, FluxOR thallium flux fluorescence. activity over 3SD threshold, % at 10 µM. actives 2% (n = 1,200). AID 2345, 2010;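 active = fluorescence ratio rise of at least 3 SD above the vehicle-control mean, seen in both replicates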
# KCNQ2 W236L pot – potentiators of retigabine-insensitive KCNQ2 W236L, mechanism study for KCNQ2 potentiator project, cell-based, rat KCNQ2 W236L, CHO, automated patch clamp | current increase over 3SD of negative controls (%), stronger effect = higher value, % at 25 µM | shares compounds with KCNQ2 pot | automated patch clamp current | actives 10% (n = 940);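 active = current increase at least 3 SD of the untreated controls above them in both duplicate recordings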
# Target sequence (O88943 whole entry W236L, looked up): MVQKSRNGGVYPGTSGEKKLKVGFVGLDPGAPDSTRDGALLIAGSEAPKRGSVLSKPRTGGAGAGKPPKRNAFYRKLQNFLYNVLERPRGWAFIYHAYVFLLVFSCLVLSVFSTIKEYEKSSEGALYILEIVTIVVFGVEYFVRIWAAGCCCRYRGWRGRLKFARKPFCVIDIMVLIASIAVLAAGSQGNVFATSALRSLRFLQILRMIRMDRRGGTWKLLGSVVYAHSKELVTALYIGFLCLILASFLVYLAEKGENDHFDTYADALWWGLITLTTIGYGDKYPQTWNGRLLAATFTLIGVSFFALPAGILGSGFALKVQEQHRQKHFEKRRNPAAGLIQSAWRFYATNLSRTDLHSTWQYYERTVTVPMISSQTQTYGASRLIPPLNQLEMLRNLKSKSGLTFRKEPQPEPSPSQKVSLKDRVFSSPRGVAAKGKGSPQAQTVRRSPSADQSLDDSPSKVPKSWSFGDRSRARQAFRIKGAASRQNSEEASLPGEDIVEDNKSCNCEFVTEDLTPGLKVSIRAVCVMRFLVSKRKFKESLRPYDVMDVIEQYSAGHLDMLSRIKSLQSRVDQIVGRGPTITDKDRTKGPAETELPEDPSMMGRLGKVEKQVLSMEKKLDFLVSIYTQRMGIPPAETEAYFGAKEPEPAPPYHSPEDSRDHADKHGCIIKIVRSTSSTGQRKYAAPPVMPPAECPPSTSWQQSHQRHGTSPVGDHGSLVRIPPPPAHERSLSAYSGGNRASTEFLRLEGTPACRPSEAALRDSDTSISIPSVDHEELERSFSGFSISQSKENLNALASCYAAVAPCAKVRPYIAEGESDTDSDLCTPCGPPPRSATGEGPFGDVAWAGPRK
# Numbers stand for hits; 0 = inactive; - = not tested or not shown.
SMILES,KCNQ2 inh,KCNQ2 pot,Kir21 conf inh,HEK293 Tl flux,others
CCOC(=O)Cn1nnc2c(sc3nc4c(c(-c5ccccc5)c32)CCC4)c1=O,0,-,-,-,
Cc1ccc(NC(=O)COc2ccccc2CNC(C)(C)CC(C)(C)C)cc1,0,-,44%,0,
COc1ccc(C(C(=O)NC(C)(C)C)N(C(=O)CCC(=O)Nc2cc(C)on2)c2ccc(C)c(C)c2)cc1 (stereo not given),0,-,-,-,
Cc1cccc(CN2CCc3c([nH]c4ccccc34)C2)c1,0,0,43%,0,
O=C(NNC(=O)c1cc(Cl)nc2ccccc12)c1ccccc1F,0,-,-,-,
CC(=O)CN1Cc2ccccc2/C1=N\C(=O)Nc1ccccc1,0,0,-,-,
COC(=O)c1cc(S(=O)(=O)N2CCN(Cc3ccccc3)CC2)c[nH]1,0,-,-,-,
CC(C)(C)c1ccc(C(=O)CC(=O)c2cc(Cl)ccc2O)cc1,0,0,-,-,
COc1cc(COC(=O)c2cnc(C)cn2)c(OC)cc1Br,0,-,-,-,
Cc1cccc(CS(=O)(=O)c2ncc(Cl)c(C(=O)Nc3c(C)cccc3C)n2)c1,0,-,0,0,
COc1cc2ncnc(NCCc3ccccc3)c2cc1OC,0,5.42,0,131.0%,CHO-K1 ctr=10.9;KCNQ1 sel pot=0;KCNQ2 pot conf=0;Kir2-1 sel=0
c1ccc(-c2nc3c(ccc4ccccc43)[nH]2)nc1,0,8.38,0,0,CHO-K1 ctr=30.8;KCNQ1 sel pot=6.1;KCNQ2 pot conf=46.8;Kir2-1 sel=0;KCNQ2 W236L pot=0
CC1Cc2ccccc2N1C(=S)NC(=O)C1(C)CC1(Cl)Cl (stereo not given),0,7.2,0,272%,CHO-K1 ctr=0;KCNQ1 sel pot=0;KCNQ2 pot conf=26;Kir2-1 sel=0;KCNQ2 W236L pot=0
CNCCCCOc1ccccc1Cc1ccccc1,0,-,28%,0,
CC1Oc2ccccc2N(CC(=O)NCCN2CCOCC2)C1=O (stereo not given),0,-,-,-,
CN(C)C(=O)CSc1nnc(Cc2ccccc2)n1Cc1ccco1,0,0,-,-,
CN(C)CCc1cc2c(c3c1ccc1ccccc13)OCO2,0,-,16.0%,0,
CCN(CC(=O)NC(C)(C)C)C(=O)CCl,0,0,-,-,
O=C(NCc1ccc2c(c1)OCO2)NC1CCCCC1,0,5.7,0,0,CHO-K1 ctr=38;KCNQ1 sel pot=0;KCNQ2 pot conf=0;Kir2-1 sel=0
c1ccc(-c2nc3ccccc3[nH]2)cc1,0,0,-,-,
N#Cc1c(/N=C/c2cccnc2)sc2c1CCCC2,0,0,-,-,
COc1ccc(CNCc2cc3c(cc2[N+](=O)[O-])OCO3)cc1,0,0,-,-,
N#Cc1c(F)cccc1N1CCN(Cc2ccc3c(c2)OCO3)CC1,0,-,-,-,
COc1ccc(CCNC(=O)C2CCC(C(C)(C)C)CC2)cc1OC (stereo not given),0,-,48.0%,0,
CCOC(=O)c1csc(N/N=C2\CCCc3ccccc32)n1,0,5.46,0,0,CHO-K1 ctr=21.6;KCNQ1 sel pot=0;KCNQ2 pot conf=0;Kir2-1 sel=0;KCNQ2 W236L pot=0
SMILES,KCNQ2 inh,KCNQ2 pot,Kir21 conf inh,HEK293 Tl flux,others
O=S(=O)(NCc1ccc2c(c1)OCO2)c1cccc2cccnc12,0,13,-,-,CHO-K1 ctr=5.4;KCNQ1 sel pot=0;KCNQ2 pot conf=0;Kir2-1 sel=0
O=C1CC(c2ccc(O)c(O)c2)Oc2cc(O)cc(O)c21 (stereo not given),0,0,-,-,
CCC(NC(=S)NC1CCCCC1)c1ccc(C(C)C)cc1 (stereo not given),0,14,0,0,CHO-K1 ctr=18;KCNQ1 sel pot=0;KCNQ2 pot conf=54;Kir2-1 sel=0;KCNQ2 W236L pot=0
O=C(COc1ccc2ccccc2c1Br)N1CCCCC1,0,13,0,0,CHO-K1 ctr=0;KCNQ1 sel pot=0;KCNQ2 pot conf=30;Kir2-1 sel=0;KCNQ2 W236L pot=0
OC(CNCc1cccc(Br)c1)c1ccccc1 (stereo not given),0,0,-,-,
COc1ccccc1N1C(=O)CC(N2CCN(c3ccc([N+](=O)[O-])cc3)CC2)C1=O (stereo not given),0,-,-,-,
COc1cccc(CN2CCNC(=O)C2CC(=O)NCCCN2CCCC2=O)c1 (stereo not given),0,0,-,-,
O=C(O)c1c(NC(=O)N2CCOCC2)sc2c1CCCC2,0,-,-,-,
COc1ccccc1-n1c(SCC(=O)NCc2ccc3c(c2)OCO3)nc2cc([N+](=O)[O-])ccc21,0,-,-,-,
CCN(Cc1ccccc1)Cc1ccc(OCc2ccccc2)c(OC)c1,0,-,-,-,
Cn1nc(C(=O)OCc2ccc(Br)cc2F)c2ccccc2c1=O,0,0,-,-,
C=CCn1c(NCc2ccccc2OC)nc2ccccc21,0,-,-,-,
Cc1nc(/N=C\c2ccc(N(C)C)cc2)sc1C,0,0,-,-,
CCCOc1ccc(C(=O)NNC(=S)NC(=O)c2ccccc2)cc1,0,20,0,0,CHO-K1 ctr=0;KCNQ1 sel pot=3.3;KCNQ2 pot conf=0;Kir2-1 sel=0
COc1cccc(NC(=O)C2CCN(S(=O)(=O)c3ccc4[nH]c(=O)ccc4c3)CC2)c1,0,0,-,-,
CC(NC(=O)Cc1ccccc1)c1ccc(F)cc1 (stereo not given),0,0,-,-,
Cc1cccc(C(=O)NNC(=O)C2CC2)c1,0,-,-,-,
COc1ccc(CN(C(=O)c2cc(=O)c3cc(C)cc(C)c3o2)C2CCS(=O)(=O)C2)cc1 (stereo not given),0,0,-,-,
CC(C)(C)Cc1nc2ccccc2n1CCc1ccccc1,0,-,53.0%,0,
Cc1ccc2oc(C(=O)N(C)Cc3ccon3)c(C)c2c1,0,0,-,-,
COc1ccccc1C(=O)Nc1ccncc1,0,-,-,-,

# Assay outcomes deposited in PubChem by Johns Hopkins Ion Channel Center.
